Records with an inconclusive call do not appear. Calls of active or inactive are those of the source. Calls come from the whole dose curve; as a rule, active = well fitted curve in the direction sought with a large enough effect; inconclusive = small, poorly fitted or top-dose-only effect, or another doubt; inactive = no such curve, though single readings can be large; an effect the other way counts as inactive or inconclusive.
Tests used:
MCC-13 = assay: qHTS assay to identify novel small-molecules to repurpose for Merkel cell carcinoma treatment (AID 1296009); details: MCC and control cell lines, CellTiter-Glo viability, 72 h; series mostly up to 46 µM; note: nearly all actives have a fitted effect of over 60% in size
Summary of the method: (§1)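 Cell viability measured by CellTiter-Glo following 72 hr compound treatment at 37 degree celsius, with NPC and MIPE libraries tested in 8- and 11-point concentration series.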

MCC-26 = assay: as above; details: MCC and control cell lines, CellTiter-Glo viability, 72 h; series mostly up to 46 µM
Summary of the method: as §1

MKL-1 = assay: as above; details: MCC and control cell lines, CellTiter-Glo viability, 72 h; series mostly up to 46 µM
Summary of the method: as §1

MKL-2 = assay: as above; details: MCC and control cell lines, CellTiter-Glo viability, 72 h; series mostly up to 46 µM
Summary of the method: as §1

UISO = assay: as above; details: MCC and control cell lines, CellTiter-Glo viability, 72 h; series mostly up to 46 µM
Summary of the method: as §1

WaGa = assay: as above; details: MCC and control cell lines, CellTiter-Glo viability, 72 h; series mostly up to 46 µM
Summary of the method: as §1

C33A = assay: Primary qHTS to identify gynecologic anti-cancer compounds using libraries of approved drugs and bioactive compounds (AID 1345084); details: Gynecologic cancer cell panel viability, ATPlite luminescence, 48 h; series mostly up to 57.5 µM; note: nearly all actives have a fitted effect of over 55% in size
Summary of the method: (§2)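 In this quantitative HTS, cell killing is estimated from loss of ATP-dependent luciferase light. Cells see five compound concentrations over a 48 h exposure.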

CASKI = assay: as above; details: Gynecologic cancer cell panel viability, ATPlite luminescence, 48 h; series mostly up to 57.5 µM
Summary of the method: as §2

CAOV3 = assay: as above; details: Gynecologic cancer cell panel viability, ATPlite luminescence, 48 h; series mostly up to 57.5 µM
Summary of the method: as §2

NIH3T3 = assay: qHTS assay to identify novel small-molecules to repurpose for Merkel cell carcinoma treatment (AID 1296009); details: MCC and control cell lines, CellTiter-Glo viability, 72 h; at 44.8 µM (top of the series); note: nearly all actives have a fitted effect of over 60% in size
Summary of the method: as §1

Measured: Potency
Potency is the fitted concentration of half-maximal effect.

CC(C)(C)NC[C@H](O)COc1nsnc1N1CCOCC1
inactive: MCC-13 | MCC-26 | MKL-1 | MKL-2 | UISO | WaGa | C33A | CASKI

CCN1CCN(C(=O)N[C@@H](C(=O)N[C@@H]2C(=O)N3C(C(=O)O)=C(CSc4nnnn4C)CS[C@H]23)c2ccc(O)cc2)C(=O)C1=O
inactive: MCC-13 | MCC-26 | MKL-1 | MKL-2 | UISO | WaGa | C33A | CASKI

O=C(O)c1ccc(S(=O)(=O)N(Cl)Cl)cc1
inactive: MCC-13 | MCC-26 | MKL-1 | MKL-2 | UISO | WaGa | C33A | CASKI

O=S(c1cc(Cl)cc(Cl)c1O)c1cc(Cl)cc(Cl)c1O
inactive: MCC-13 | MCC-26 | MKL-1 | MKL-2 | UISO | C33A | CAOV3 | CASKI

Cc1nc(-c2ccc(Cl)cc2)oc1COC(C)(C)C(=O)O
inactive: MCC-13 | MCC-26 | MKL-1 | MKL-2 | UISO | WaGa | C33A | CASKI

CC(=O)Nc1ccc(CC(=O)O)cc1
inactive: MCC-13 | MCC-26 | MKL-1 | MKL-2 | UISO | WaGa | C33A | CASKI

CN(C)CCN1C(=O)c2ccccc2N(C)c2ccccc21
inactive: MCC-13 | MCC-26 | MKL-1 | MKL-2 | UISO | WaGa | C33A | CASKI

Cc1ccc(-c2ncc(Cl)cc2-c2ccc(S(C)(=O)=O)cc2)cn1
inactive: MCC-13 | MCC-26 | MKL-1 | MKL-2 | UISO | WaGa | C33A | CASKI

CCOC(=O)Nc1ccc2c(c1)N(C(=O)CCN1CCOCC1)c1ccccc1S2
inactive: MCC-13 | MCC-26 | MKL-1 | MKL-2 | UISO | WaGa | C33A | CASKI

CC(=O)OC[C@H]1O[C@@H](n2ncc(=O)[nH]c2=O)[C@H](OC(C)=O)[C@@H]1OC(C)=O
inactive: MCC-13 | MCC-26 | MKL-1 | MKL-2 | UISO | C33A | CAOV3

C[N+]12CCC(CC1)C(OC(=O)C(O)(c1ccccc1)c1ccccc1)C2 (stereo unspecified)
inactive: MCC-13 | MCC-26 | MKL-1 | MKL-2 | UISO | WaGa | C33A | CASKI

CC(C)(C)NCC(O)COc1cccc2c1C[C@H](O)[C@H](O)C2 (stereo partly specified)
inactive: MCC-13 | MCC-26 | MKL-1 | MKL-2 | UISO | WaGa | C33A | CASKI

Cc1cn([C@H]2C[C@H](F)[C@@H](CO)O2)c(=O)[nH]c1=O
inactive: MCC-13 | MCC-26 | MKL-1 | MKL-2 | UISO | WaGa | C33A | CASKI

Nc1nc(N)c(-c2ccccc2)s1
inactive: MCC-13 | MCC-26 | MKL-1 | MKL-2 | UISO | WaGa | C33A | CASKI

c1ccc(-c2nc[nH]c2-c2ccccc2)cc1
inactive: MCC-13 | MCC-26 | MKL-1 | MKL-2 | UISO | WaGa | CASKI

COc1ccc(C(Cl)=C(c2ccc(OC)cc2)c2ccc(OC)cc2)cc1
inactive: MCC-13 | MCC-26 | MKL-1 | MKL-2 | UISO | WaGa | C33A | CASKI

CN1CCN(C2=Nc3ccccc3Sc3ccc(Cl)cc32)CC1
inactive: MCC-13 | MCC-26 | MKL-1 | MKL-2 | UISO | C33A | CAOV3 | CASKI

CCOC(=O)c1ccc(N)cc1
inactive: MCC-13 | MCC-26 | MKL-1 | MKL-2 | UISO | WaGa | C33A | CASKI

C=C[C@H]1CN2CC[C@H]1C[C@@H]2[C@@H](O)c1ccnc2ccc(OC)cc12
inactive: MCC-13 | MCC-26 | MKL-1 | MKL-2 | UISO | WaGa | C33A | CASKI

CN1CCN(c2c(F)cc3c(=O)c(C(=O)O)cn4c3c2SCC4)CC1
inactive: MCC-13 | MCC-26 | MKL-1 | MKL-2 | UISO | WaGa | C33A | CASKI

CCN(CC)CCOC(=O)C1(c2ccccc2)CCCC1
inactive: MCC-13 | MCC-26 | MKL-1 | MKL-2 | UISO | WaGa | C33A | CASKI

O=C(O)C(Cc1cc(I)c(O)c(I)c1)c1ccccc1 (stereo unspecified)
inactive: MCC-13 | MCC-26 | MKL-1 | MKL-2 | UISO | WaGa | C33A | CASKI

CC(=O)NCCCCCC(=O)O
inactive: MCC-13 | MCC-26 | MKL-1 | MKL-2 | UISO | WaGa | C33A | CASKI

Cc1ccc(O)c([C@H](CCN(C(C)C)C(C)C)c2ccccc2)c1
inactive: MCC-13 | MCC-26 | MKL-1 | MKL-2 | UISO | C33A | CAOV3 | CASKI

CCc1oc2ccccc2c1C(=O)c1cc(Br)c(O)c(Br)c1
inactive: MCC-13 | MCC-26 | MKL-1 | MKL-2 | C33A | CAOV3 | CASKI

C[N+]1(CC2COC(c3ccccc3)(C3CCCCC3)O2)CCCCC1 (stereo unspecified)
inactive: MCC-13 | MCC-26 | C33A | CAOV3 | CASKI
active: MKL-1 10.6 µM | MKL-2 5.96 µM | WaGa 18.8 µM

C=C1c2cccc(O)c2C(O)=C2C(=O)[C@]3(O)C(O)=C(C(N)=O)C(=O)[C@@H](N(C)C)[C@@H]3[C@@H](O)[C@H]12
inactive: MCC-13 | MCC-26 | MKL-1 | NIH3T3 | UISO | WaGa | C33A | CAOV3 | CASKI

CCCCc1cc2ccccc2c(OCCN(C)C)n1
active: WaGa 21.1 µM
inactive: MCC-13 | MCC-26 | MKL-1 | C33A | CAOV3

NCCNC(=O)c1ccc(Cl)cn1
inactive: MCC-13 | MCC-26 | MKL-1 | UISO | WaGa | C33A | CASKI

C[N+]1(C)CCC(=C(c2ccccc2)c2ccccc2)CC1
inactive: MCC-13 | MCC-26 | MKL-1 | MKL-2 | C33A | CAOV3 | CASKI

CCO[C@@H]1O[C@H](C(COCc2ccccc2)OCc2ccccc2)[C@H](OCc2ccccc2)[C@H]1O (stereo partly specified)
inactive: MCC-13 | MCC-26 | MKL-1 | C33A | CASKI
active: WaGa 26.6 µM

CC(C)(Cc1c[nH]c2ccccc12)NCC(O)COc1ccccc1C#N (stereo unspecified)
inactive: MCC-13 | MCC-26 | MKL-1 | MKL-2 | C33A | CAOV3 | CASKI

CC(=O)O[C@]1(C(C)=O)CC[C@H]2[C@@H]3C=C(Cl)C4=CC(=O)CC[C@]4(C)[C@H]3CC[C@@]21C
inactive: MCC-13 | MCC-26 | MKL-1 | UISO | WaGa | C33A | CAOV3 | CASKI

CN1CCN(C2=Nc3cc(F)ccc3Cc3ccccc32)CC1
inactive: MCC-13 | MCC-26 | MKL-1 | MKL-2 | UISO | C33A | CAOV3 | CASKI

C=C[C@H]1CN2CC[C@H]1C[C@H]2[C@H](O)c1ccnc2ccc(OC)cc12
inactive: MCC-13 | MCC-26 | MKL-1 | MKL-2 | UISO | C33A | CAOV3 | CASKI

C[C@@]12C(=O)OC(=O)[C@]1(C)C1CCC2O1
active: MCC-13 3.76 µM | MCC-26 4.22 µM | MKL-1 3.76 µM | UISO 2.66 µM | CAOV3 0.631 µM | CASKI 6.31 µM

Cc1cc(NS(=O)(=O)c2ccc(N)cc2)nc(C)n1
inactive: MCC-13 | MCC-26 | MKL-1 | MKL-2 | WaGa | C33A | CAOV3 | CASKI

CC[C@H](c1ccc(O)cc1)[C@@H](CC)c1ccc(O)cc1
inactive: MCC-13 | MCC-26 | MKL-1 | C33A | CAOV3 | CASKI

CC(=C(CCOC(=O)C(C)C)SSC(CCOC(=O)C(C)C)=C(C)N(C=O)Cc1cnc(C)nc1N)N(C=O)Cc1cnc(C)nc1N
inactive: MCC-13 | MCC-26 | MKL-1 | NIH3T3 | UISO | WaGa | C33A | CAOV3 | CASKI

CC(C)n1c(/C=C/[C@@H](O)C[C@@H](O)CC(=O)O)c(-c2ccc(F)cc2)c2ccccc21
inactive: CASKI
active: MCC-13 9.44 µM | MCC-26 13.3 µM | MKL-1 13.3 µM | UISO 3.35 µM

Cc1cc(CC(=O)O)c(C)n1-c1ccc(Cl)cc1
inactive: MCC-13 | MCC-26 | MKL-1 | NIH3T3 | UISO | WaGa | C33A | CAOV3 | CASKI

NC(=O)n1c(O)c(C(=O)c2cccs2)c2cc(Cl)ccc21
inactive: MCC-13 | MCC-26 | MKL-1 | MKL-2 | C33A | CAOV3 | CASKI

CC(=O)OCC1=C(C(=O)O)N2C(=O)[C@@H](NC(=O)CSc3ccncc3)[C@H]2SC1
inactive: MCC-13 | MCC-26 | MKL-1 | UISO | C33A | CAOV3 | CASKI

O=C1[C@H](CC[C@H](O)c2ccc(F)cc2)[C@@H](c2ccc(O)cc2)N1c1ccc(F)cc1
inactive: MCC-13 | MCC-26 | MKL-1 | MKL-2 | UISO | C33A | CAOV3 | CASKI

c1ccc(CC2=NCCN2)cc1
inactive: MCC-13 | MCC-26 | MKL-1 | UISO | C33A | CAOV3 | CASKI

COc1ccc(CCN(C)CCCN2CCc3cc(OC)c(OC)cc3CC2=O)cc1OC
inactive: MCC-13 | MCC-26 | MKL-1 | MKL-2 | UISO | C33A | CASKI

CCC(CC)(CC(=O)Nc1cccc(/C=C/c2nc(C3CCC3)cs2)c1)C(=O)O
inactive: MCC-13 | MCC-26 | MKL-1 | UISO | C33A | CASKI
